# C diff HTS – blocks growth of Clostridium difficile; Clostridium difficile clinical isolate growth, OD600, 24 h; stronger effect = lower value; growth activity, negative = inhibition, % at 16 µg/mL (by protocol); actives 0.25% (n = 86,000); AID 1259249;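 active = mean growth activity at or below -80% and every replicate also at or below -80%; inconclusive = mean at or below -80% but some replicate above -80%; inactive = mean growth activity above -80%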;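 note: 0% = DMSO wells and -100% = levofloxacin 16 µg/mL wells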
# Pf Dd2 inh – P. falciparum Dd2 growth inhibition. SYBR Green, 72 h; stronger effect = lower value. AID 1159554. activity change, % at 10 µM. actives 2.3% (n = 94,000); in the data active = activity change below about -80%; inconclusive = no clear call, values can overlap the other calls
# T cruzi growth – blocks T. cruzi growth in NIH3T3 culture. actives 5.9% (n = 77,000). AID 624255. inhibition, % at 8.34 µM. T. cruzi beta-gal in NIH3T3, GalScreen luminescence, 90 h;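 active = mean inhibition above about 93%, with at least 55% of replicates each passing it, limit read from the data, passing the limit was not always enough; inconclusive = only one of those two conditions holds; inactive = neither condition holds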
# * hit, by the source's call; ? = inconclusive; . = no result shown; ! = a repeat was not active. The list is not random: actives were taken first. Their share in the collection is about 6.7%.
SMILES,C diff HTS,Pf Dd2 inh,T cruzi growth
C[C@@H]1CCCCO[C@@H](CN(C)S(=O)(=O)c2ccc(F)cc2)[C@H](C)CN([C@H](C)CO)C(=O)c2cc(NC(=O)NC3CCCCC3)ccc2O1,16,-72,81
COc1ccc(S(=O)(=O)Nc2ccc3c(c2)C(=O)N([C@@H](C)CO)C[C@H](C)[C@@H](CN(C)S(=O)(=O)c2ccccc2)OCCCC[C@H](C)O3)cc1,-1,-72,.
C[C@@H]1CN([C@H](C)CO)C(=O)c2cccc(NC(=O)c3ccc(-c4nccs4)cc3)c2O[C@H]1CN(C)Cc1ccc2c(c1)OCO2,-2,-92*,21
COCC(=O)N1CC2(C1)CN(Cc1cccc(Cl)c1)[C@H](CO)c1[nH]c3cc(OC)ccc3c12,-1,-57,.
CNC[C@H]1Oc2ccc(NC(=O)Nc3c(C)noc3C)cc2C(=O)N([C@H](C)CO)C[C@H]1C,1,19,-35
COc1ccc(C#Cc2ccc3c(c2)[C@H]2[C@H](CCN2Cc2ccncc2)[C@@H](CO)N3)cc1,5,-92*,.
COCC(=O)Nc1ccc2c(c1)OC[C@@H](C)N(Cc1cncnc1)C[C@@H](C)[C@@H](OC)CN(C)C2=O,.,.,12
CCCNC(=O)N1CC2(C1)CN(S(C)(=O)=O)[C@@H](CO)c1c2c2ccc(OC)cc2n1C,-10,43,.
CCCC(=O)Nc1ccc2c(c1)OC[C@@H](C)N(Cc1ccc(F)cc1)C[C@@H](C)[C@H](OC)CN(C)C2=O,3,-87*,.
O=C(Nc1cccc(F)c1)N1CCCCN2[C@@H](CO)[C@@H](c3ccc(-c4ccccc4F)cc3)[C@@H]2C1,-98*,-50,70
O=C(NCC1CC1)[C@H]1[C@H](CO)[C@H]2Cn3c(ccc(-c4cccnc4)c3=O)[C@@H]1N2C(=O)C1CCCCC1,0,15,81
CCc1nc(N2[C@H](CO)[C@@H](c3ccccc3-c3ccccc3F)[C@@H]2C#N)sc1C,3,17,.
C/C=C/c1ccc([C@H]2[C@H](CO)N(c3nc(CC)cs3)[C@H]2CNC(C)C)cc1,3,-81*,90
CNC[C@@H]1OCCCC[C@H](C)Oc2ccc(NC(=O)CCC(F)(F)F)cc2C(=O)N([C@H](C)CO)C[C@@H]1C,-3,38,29
CO[C@H]1CN(C)C(=O)c2cc(NC(C)=O)ccc2OC[C@H](C)N(Cc2cccnc2)C[C@@H]1C,3,27,10
C[C@@H]1CCCCO[C@@H](CN(C)S(=O)(=O)c2ccccc2)[C@H](C)CN([C@@H](C)CO)C(=O)c2cc(NS(=O)(=O)c3ccccc3)ccc2O1,.,0,48
C[C@H]1CN([C@@H](C)CO)C(=O)c2c(c3ccccc3n2C)-c2ccccc2CO[C@H]1CN(C)S(=O)(=O)c1ccc(F)cc1,.,-87*,48
Cc1ccc(S(=O)(=O)Nc2ccc3c(c2)CC(=O)N([C@@H](C)CO)C[C@H](C)[C@@H](CN(C)Cc2ccc(C(=O)Nc4ccccc4N)cc2)O3)cc1,1,-85*,.
C[C@@H]1CN([C@@H](C)CO)C(=O)c2cc(NC(=O)Nc3ccc(F)cc3)ccc2O[C@@H](C)CCCCO[C@@H]1CN(C)C(=O)Nc1ccc2c(c1)OCO2,3,-89*,.
C[C@@H]1CCCCO[C@H](CN(C)S(=O)(=O)c2ccccc2)[C@H](C)CN([C@@H](C)CO)C(=O)c2cc(NS(=O)(=O)c3ccc(F)cc3)ccc2O1,-11,-32,20
C[C@H](CO)N1C[C@H](C)[C@@H](CN(C)S(C)(=O)=O)Oc2ccc(NC(=O)Nc3cccc4ccccc34)cc2CC1=O,1,-4,-4
C[C@@H]1CCCCO[C@H](CN(C)C(=O)Nc2ccccc2)[C@H](C)CN([C@@H](C)CO)C(=O)c2cc(NC(=O)Nc3ccccc3)ccc2O1,2,-74,75
COc1ccc2c3c([nH]c2c1)[C@H](CO)N(C(=O)CN(C)C)CC31CCN(CC2CCCCC2)CC1,7,-89*,.
CC(C)CC#Cc1ccc2c(c1)O[C@H](CN(C)Cc1ccc(F)cc1)[C@@H](C)CN([C@@H](C)CO)S2(=O)=O,19,-62,101
O=C(C[C@@H]1CC[C@@H]2[C@H](COC[C@@H](O)CN2Cc2nccs2)O1)NCc1ccc(Oc2ccccc2)cc1,1,-20,.
CN1c2ccc(-c3cccc(C#N)c3)cc2[C@H]2[C@H](CCN2S(=O)(=O)c2ccccc2F)[C@H]1CO,-2,-95*,49
CO[C@@H]1CN(C)C(=O)c2ccc(NC(=O)C3CC3)cc2OC[C@@H](C)N(Cc2nccs2)C[C@H]1C,.,.,9
CCCN(C)C[C@@H]1Oc2cc(C#Cc3cccnc3)ccc2S(=O)(=O)N([C@@H](C)CO)C[C@@H]1C,0,-86*,47
O=C(Nc1ccc(C(F)(F)F)cc1)N1C[C@@H]2N[C@H](C1)C2c1ccc(/C=C/c2ccccc2)cc1 (stereo partly drawn),-100*,-90*!,.

# From PubChem
